# Experimental data taken from PubChem BioAssay (NCI).
# This is part of a sample that, as a whole, favours compounds with a hit. Of some 79,000 tested, about 15% had one in any assay. Unmarked numbers belong to inactive results. Active and inactive are the calls of the source. Cut-off read from the data, not from the text of the source: active = growth inhibition above about 70%; inactive = the rest.
# Assays:
# [1] = NCI Yeast Anticancer Drug Screen. Data for the rad50 strain (AID 155);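 note: 0% = growth of vehicle-only cultures of the same strain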; settings: S. cerevisiae rad50 strain growth inhibition, hits give high values
# How it was run: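 DNA repair mutant yeast, compound exposure, growth read-out; inhibition is taken relative to vehicle.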
# [2] = NCI Yeast Anticancer Drug Screen. Data for the mec2-1 strain (AID 157); settings: S. cerevisiae mec2-1 strain, hits give high values
# How it was run: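 Using mec2-1 yeast: add compound, measure growth, express inhibition versus vehicle-treated cultures.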
# [3] = NCI Yeast Anticancer Drug Screen. Data for the sgs1 mgt1 strain (AID 161);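 note: 0% = growth of cultures given vehicle only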; settings: S. cerevisiae sgs1 mgt1 strain, hits give high values
# How it was run: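 This yeast growth screen uses a strain with defined DNA-repair lesions; compound-treated growth is compared with vehicle-treated growth.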
# [4] = NCI Yeast Anticancer Drug Screen. Data for the cln2 rad14 strain (AID 165);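 note: 0% = growth equal to vehicle treated cultures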; settings: S. cerevisiae cln2 rad14 strain, hits give high values
# How it was run: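 Yeast strain cln2 rad14, bearing defects in cell cycle control and DNA repair, serves as the test system; values reflect growth inhibition compared with vehicle.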
# [5] = NCI Yeast Anticancer Drug Screen. Data for the bub3 strain (AID 167); settings: S. cerevisiae bub3 mutant strain, hits give high values
# How it was run: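 In this screen, a yeast mutant lacking normal mitotic checkpoint function is challenged with compound. Relative growth versus vehicle gives the inhibition value.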
# [6] = NCI Yeast Anticancer Drug Screen. Data for the mlh1 rad18 strain (AID 175); settings: S. cerevisiae mlh1 rad18 strain growth inhibition, hits give high values
# How it was run: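 Steps: expose repair-defective yeast to compound; measure growth; express inhibition against vehicle-treated controls.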
# [7] = at 5.0 µM (retest, dose inferred, filed as 0.5)
# [8] = at 50.0 µM (retest, dose inferred, filed as 5.0)
SMILES,"growth inhibition [1, 7]","growth inhibition [1, 8]",growth inhibition ([1]; at 50.0 µM),"growth inhibition [2, 7]","growth inhibition [2, 8]",growth inhibition ([2]; at 50.0 µM),"growth inhibition [3, 7]","growth inhibition [3, 8]",growth inhibition ([3]; at 50.0 µM),"growth inhibition [4, 7]","growth inhibition [4, 8]",growth inhibition ([4]; at 50.0 µM),"growth inhibition [5, 7]","growth inhibition [5, 8]",growth inhibition ([5]; at 50.0 µM),"growth inhibition [6, 7]","growth inhibition [6, 8]",growth inhibition ([6]; at 50.0 µM)
Nc1ccc(/C=C2/c3ccccc3-c3nc4ccccc4cc32)cc1,3%,87% (active),78.9% (active),0%,63%,15.6%,-4%,77% (active),59.9%,-4%,33%,5%,-1%,57%,6.8%,1%,85% (active),52.1%
c1ccc2c(c1)CCCc1cc3ccccc3nc1-2,27%,96% (active),84.8% (active),-30%,98% (active),92.8% (active),-1%,96% (active),93% (active),-12%,96% (active),92% (active),18%,97% (active),91.9% (active),-36%,96% (active),89.7% (active)
CC/C=C\C/C=C\C/C=C\CCCCCCCC(=O)OCC(O)CO (configuration not stated),0%,4%,22.9%,0%,37%,88.1% (active),0%,48%,86.8% (active),1%,10%,42.9%,-2%,83% (active),53.4%,2%,24%,52.5%
CS(=O)(=O)C(=Cc1ccccc1Cl)S(C)(=O)=O,30%,57%,-12.7%,20%,29%,-1.65%,11%,7%,4.05%,2%,13%,12.1%,0%,6%,5%,38%,62%,-28.1%
Cc1ccc(N=Nc2sc(N)nc2C)cc1C,-154%,-57%,64%,-51%,-30%,35.8%,-65%,-45%,14.1%,-58%,-47%,30.1%,-62%,-12%,87.9% (active),-125%,-52%,85.4% (active)
CC(NC(=O)C(Cc1ccccc1)NC(=O)c1ccc[n+](Cc2ccccc2)c1)C(N)=O (configuration not stated),0%,-5%,0.65%,0%,-2%,-3.05%,-1%,3%,-9.9%,0%,-1%,-4.7%,1%,-11%,-1.9%,-1%,-2%,28.1%
C=CC[C@]1(C(C)Cc2ccc(OC)c(OC)c2)C[C@@H](OC)C=CC1=O (some centres not stated),-7%,89% (active),88% (active),8%,89% (active),93% (active),0%,85% (active),88.8% (active),13%,86% (active),88.5% (active),7%,92% (active),89.5% (active),-1%,92% (active),96% (active)
O=C(C(Cl)Cl)N(O)c1ccccc1OCc1ccccc1,10%,52%,72.2% (active),9%,73% (active),41.9%,8%,94% (active),90% (active),6%,27%,34.4%,2%,67%,62.4%,56%,95% (active),89% (active)
Nc1nc(=Nc2ccccc2)ss1,-12%,99% (active),84.8% (active),6%,100% (active),71.1% (active),0%,99% (active),86.5% (active),-7%,99% (active),45.4%,-11%,100% (active),57.5%,12%,99% (active),78.7% (active)
Cc1ccccc1C(=N)c1ccccc1Cc1cccc2ccccc12,9%,93% (active),92.5% (active),-10%,91% (active),88.5% (active),-1%,92% (active),93.2% (active),-11%,87% (active),78.9% (active),-9%,93% (active),88.4% (active),0%,91% (active),91.2% (active)
CN1CCN(CCn2c3c4ccccc4ccc3c3oc(=O)c4ccccc4c32)CC1,40%,95% (active),38.5%,-13%,97% (active),89.7% (active),28%,96% (active),91.2% (active),22%,92% (active),90.4% (active),19%,97% (active),91.8% (active),13%,97% (active),90.8% (active)
CC(C)=CC(=O)OC(CCCc1ccccc1)c1ccc2c(c1)OCO2 (configuration not stated),5%,-5%,-4.6%,7%,-16%,-13.2%,-6%,9%,-4.75%,0%,3%,0.35%,35%,33%,50%,2%,14%,-8.25%
Oc1cccnc1CN1CCCCC1,-5%,19%,-11.7%,6%,22%,-3.1%,7%,8%,-28.5%,14%,14%,85.7% (active),-21%,7%,-10.8%,19%,46%,-21.1%
CC(CO)(CO)N=Cc1cc(I)cc(I)c1O,91% (active),100% (active),99.6% (active),97% (active),100% (active),99.6% (active),86% (active),99% (active),99.7% (active),87% (active),99% (active),99.4% (active),86% (active),100% (active),99.5% (active),98% (active),100% (active),99.6% (active)
O=C(O)C(c1ccccc1)c1ccc(-c2ccccc2)cc1 (configuration not stated),3%,82% (active),96.7% (active),-2%,64%,96% (active),5%,80% (active),97.8% (active),-7%,80% (active),97% (active),1%,49%,79% (active),0%,80% (active),91.2% (active)
O=C(Cl)c1ccc(N=Nc2ccccc2)cc1,2%,31%,69.5%,-1%,23%,37%,-1%,14%,47.5%,0%,23%,49.2%,1%,21%,65.5%,3%,27%,80% (active)
C/C(=C/CC1CCC2C3=CCC4CC(O)CCC4(C)C3CCC12C)C(C)C(C)C (configuration not stated),17%,97% (active),98% (active),-4%,86% (active),74.3% (active),2%,66%,59.1%,0%,69%,81.5% (active),-2%,97% (active),64.8%,13%,89% (active),97.3% (active)
CC(=O)O[C@@H]1c2c(c3c(=O)c4cccc(O)c4c(=O)c=3c2=[N+]=[N-])[C@H](OC(C)=O)[C@@H](OC(C)=O)[C@]1(C)O,99% (active),99% (active),92% (active),99% (active),99% (active),93.7% (active),99% (active),99% (active),93% (active),99% (active),99% (active),91.3% (active),98% (active),99% (active),91.4% (active),99% (active),99% (active),91.6% (active)
Cc1cc(C[P+](c2ccccc2)(c2ccccc2)c2ccccc2)c(C)cc1C[P+](c1ccccc1)(c1ccccc1)c1ccccc1,4%,66%,95.1% (active),-9%,49%,96.7% (active),1%,61%,91.6% (active),3%,32%,82.5% (active),3%,66%,92.1% (active),1%,86% (active),94.5% (active)
